aSyn 5UTR act = Activators via SNCA 5'UTR binding, MLPCN. activity score, % (tested at 7.5 µM), hits read low. alpha-synuclein 5'UTR reporter, activators screen. AID 1814, 2009. 300,000 tested, 7.1% active; in the data active = activity score below about -60%
* marks the source's active call; other numbers are inactive results. The list is a sample of the results.

SMILES | aSyn 5UTR act
CCCN1CCC(=O)N([C@H](CSc2ccc(OC)cc2)c2ccccc2)CC1 | -77*
O=C(N/N=C/c1cccc(F)c1)NC1CCCCC1 | -76*
NNC(=O)c1cc2cc3ccccc3nc2s1 | -94*
CCN(CC)c1ccc(/C=N/NC(=O)c2ccc(Br)o2)cc1 | -160*
O=C(CC1CCCC1)Nc1ccc2c(c1)CCC2 | -112*
Cc1ncc(CO)c(/C=N/Nc2ccc(C(F)(F)F)cn2)c1O | 88
Cc1cc(O)c(C)c(O)c1/C=N/NC(=O)c1cccnc1 | 69
COc1cc2c(cc1OC)-c1cc(NC3CCCCCCC3)nc(=O)n1CC2 | 70
C/C(=N/NC(=O)c1ccoc1C)c1cccc(NC(=O)C2CC2)c1 | -115*
CCOC(=O)c1c(NC(=S)N2CCN(C)CC2)sc2c1CCN(C(=O)OCC)C2 | -63*
Cc1ccc(C(=O)Nc2cc3ccccc3oc2=O)cc1 | 111
Cn1c2ccccc2c2cc(C(=O)N3CCN(CCO)CC3)sc21 | -86*
COc1ccc2c(CC(=O)Nc3ncc(C)s3)coc2c1 | -133*
COc1cc(N)ccc1C(=O)O | -76*
N#CCC(=O)N/N=C/c1cn(Cc2ccc(Cl)c(Cl)c2)c2ccccc12 | 61
COc1ccc(C(=O)Nc2ccc(N3CCN(C)CC3)cc2)cc1OC | -82*
Cc1nc(NC(=O)c2ccccc2)nc2cc3c(cc12)OCO3 | -127*
COc1ccc(Nc2nc(-c3sc(C)nc3C)cs2)c(OC)c1 | -124*
C=CCNC(=S)N/N=C(\C)c1ccccn1 | 86
CN(C)CCNC(=O)c1csc(Nc2cccc3ccccc23)n1 | 57
COc1cccc(NC(=O)CSc2ccccn2)c1 | -144*
CC(C)Oc1cccc(C(=O)Nc2ccc(N3CCN(C)CC3)cc2)c1 | -76*
Cc1nc(/C=C/c2ccccc2)cc(/C=C/c2ccccc2)n1 | -104*
Cc1ccc(CN2C3CCCC2CC(NC(=O)c2ccc(C)cc2)C3)cc1 (stereo not given) | -163*
CCOc1ccc(NC(=O)c2nn(C)cc2Br)cc1 | -154*
SMILES | aSyn 5UTR act
COc1ccc(/C=C/C(=O)Nc2cccnc2Cl)cc1 | -224*
COC(=O)c1c(NC(=O)COc2ccc(Cl)cc2)sc2c1CC(C)(C)NC2(C)C | 83
COc1ccc(Nc2nc3ccc(OC)cc3s2)cc1 | -120*
Cc1ccc(C(=O)Nc2ccc3c(c2)OCO3)cc1Cl | -123*
COc1cc2c(O)c3c(c(-c4ccc5c(c4)OCO5)c2cc1OC)C(=O)OC3 | 108
COc1c2c(cc3oc(=O)c4c5ccc(O)cc5oc4c13)OC(C)(C)CC2 | -199*
O=C(Nc1cccc(Cl)c1)NC1CCCCC1 | -121*
CCOC(=O)c1cnc(SCC(=O)c2ccccc2)nc1N | -141*
O=C(Nc1ccc(Cl)cn1)Nc1ccccc1F | -153*
O=C(CNC(=O)c1cccc(F)c1)N/N=C/c1ccc([N+](=O)[O-])s1 | -105*
CC(C)(C)C(=O)c1cnc(Nc2ccccc2Cl)s1 | -146*
COc1cccc(-c2nnc3sc(-c4ccccn4)nn23)c1 | -103*
Cc1cccc(NC(=S)NNC(=O)c2csc3c2CCCC3)c1 | -125*
COc1ccc(C(=O)NC(=S)Nc2cc(C)ccn2)cc1[N+](=O)[O-] | -68*
COc1cccc(CN=C2Nc3ccccc3CS2)c1 | -142*
Cc1ccc(C(=O)Nc2ccc3c(c2)OCO3)cc1S(=O)(=O)N1CCCC1 | -114*
CN(C)c1ccc(N=Cc2nc(-c3ccccc3)oc2O)cc1 | -95*
CCn1c2ccccc2c2cc(NC(=O)CSc3nnc(-c4cccc(C)c4)o3)ccc21 | -63*
CC(C)(C)N1C(=O)c2ccc(C(=O)Nc3nccs3)cc2C1=O | -156*
Cc1ccc(CSc2nnc(SCC(=O)N/N=C/c3ccccc3OCC(=O)O)s2)cc1 | 62
O=C(Nc1ccc(N2CCCC2)cc1)c1cccc(F)c1 | -203*
COc1cccc(Nc2nc(-c3sc(C)nc3C)cs2)c1 | -103*
CC(=O)N=C(N)Sc1nc2ccccc2[nH]1 | -135*
COc1cccc(NC(=O)Nc2ccc3nsnc3c2)c1 | -183*
N#CCc1nc(CSc2nc3ccccc3o2)cs1 | -134*
SMILES | aSyn 5UTR act
COc1ccc(-n2c(C)cc(C(=O)CSc3ccc(NC(C)=O)cc3)c2C)cc1 | -89*
COC(=O)c1ccc2nc(-c3ccc4c(c3)OCO4)cn2c1 | 95
COc1ccccc1Nc1nc(-c2cccnc2)cs1 | -110*
Cc1ccc(C(=O)NC(=C(Cl)Cl)S(=O)(=O)c2ccc(C)cc2)cc1 | -72*
O=C(Oc1ccccc1)N1CCN(c2ccccc2F)CC1 | -65*
COc1ccc(-c2nsc3c(N4CCCC4)ncnc23)cc1 | 70
Cc1ccc(-c2nc(N)n(C(=O)c3cccnc3)n2)cc1 | -77*
CC(=O)c1ccc(NC(=O)Nc2ccc([N+](=O)[O-])cc2)cc1 | -148*
COc1ccc2c(n1)Sc1nc3ccccc3nc1N2 | -136*
O=C(CSCc1ccco1)N1CCc2ccccc21 | -83*
CN(C)c1ccc(C(=O)c2ccccc2C(=O)O)cc1[N+](=O)[O-] | -77*
O=C(Nc1ccccc1)c1cccc(N2CCCC2=O)c1 | -117*
Fc1ccc(-c2nnc(-c3ccc(Cl)cc3)o2)cc1 | -194*
COc1cc(/C=C/C(=O)c2cccc([N+](=O)[O-])c2)cc(OC)c1OC | -62*
COc1cc(NC(=S)NC(=O)c2c(OC)cccc2OC)ccc1NC(=O)c1cccs1 | -95*
COc1ccc(N/N=C(\C#N)C(=N)N2CCCCC2)cc1 | -82*
O=c1c(Cl)c(N2CCCCC2)cnn1-c1nc2ccccc2[nH]1 | 93
O=C1N=C(N2CCCCC2)S/C1=C\c1cn[nH]c1-c1ccccc1 | -78*
COc1ccc(/C=C/C(=O)c2ccc(NC(=O)c3cccs3)cc2)cc1OC | -94*
N#Cc1c(N2CCCC2)nc(N)c2c(N)nc(N3CCCC3)cc12 | -173*
COCCNC(=O)Cc1c(C)c2c(cc(C)c3c(C(C)(C)C)coc32)oc1=O | -116*
C/C(=N\NC(=O)c1ccn[nH]1)c1cn(C)nc1C | -98*
COc1ccc(C(=O)Nc2cccc3cccnc23)cc1OC | -72*
Cc1nnsc1S(=O)c1ccc(Br)cc1 (stereo not given) | -148*
Cc1ccccc1OCc1nc(-c2ccccc2)no1 | -178*
SMILES | aSyn 5UTR act
O=C(CSc1ncnc2nc[nH]c12)c1ccccc1 | -87*
Cc1ccc(C)n1-c1ccc(C(=O)Nc2ccccc2F)cc1 | -157*
c1ccc(-c2noc(-c3cccnc3)n2)cc1 | -198*
O=C(NC(=S)NC1CCCC1)c1ccccc1 | -126*
O=C(Nc1ccc(F)cc1)Nc1ccc(Cl)cn1 | -121*
Cc1nc(-c2ccccc2)sc1-c1ccnn1C | -111*
O=C(CCN1C(=O)/C(=C/c2ccccc2Cl)SC1=S)N1CCCC1 | -115*
COc1cccc(CNC(C)C(=O)Nc2ccc3c(c2)OCCO3)c1 (stereo not given) | -89*
O=[N+]([O-])c1ccc(/C=N/Nc2ccc3ccccc3c2)o1 | -104*
Brc1ccc(-c2nnc(-c3ccccc3Br)o2)cc1 | -100*
Clc1ccsc1-c1ccc2ccccc2n1 | -113*
COc1ccccc1C(=O)Nc1ccc2c(c1)OCO2 | -245*
Cc1ccc(NC(=S)Nc2ccc(Br)cc2)cc1 | -86*
COc1ccc(N/C(C)=C/C(=S)Nc2ccccc2)cc1 | -75*
CSc1ccccc1NC(=O)c1cc(-c2cccs2)on1 | -235*
COCCSc1nnc(NC(=O)c2ccco2)s1 | -81*
